This is a sample that favours compounds with a hit; in the whole collection about 3% have one here.
Mtb FBA inh: Mtb FBA enzyme inhibitors, primary screen, biochemical, fluorescence, strain H37Rv. purified M. tuberculosis FBA, fluorescence read-out. inhibition, % at 1 µM. 360,000 compounds, 2.3% hits. AID 588726, 2011; in the data active means inhibition above about 27%;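 further: 0% = vehicle and 100% = reference inhibitor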
Target sequence (P9WQA3 whole entry, looked up): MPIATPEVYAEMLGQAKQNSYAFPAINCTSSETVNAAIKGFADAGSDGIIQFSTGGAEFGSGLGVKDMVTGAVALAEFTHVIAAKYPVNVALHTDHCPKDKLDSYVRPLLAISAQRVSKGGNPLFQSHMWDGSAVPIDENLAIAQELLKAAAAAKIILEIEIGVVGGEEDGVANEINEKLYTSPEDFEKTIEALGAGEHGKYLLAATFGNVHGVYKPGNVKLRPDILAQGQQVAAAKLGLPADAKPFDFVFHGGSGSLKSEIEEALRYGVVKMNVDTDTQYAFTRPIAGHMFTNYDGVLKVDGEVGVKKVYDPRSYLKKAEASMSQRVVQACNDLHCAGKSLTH
GDH-TPI counter: GDH-TPI coupling enzyme inhibitors, primary screen, artefact control for M. tuberculosis FBA inhibitor project, biochemical, absorbance, full deck; GDH-TPI coupled enzyme counterscreen, NADH absorbance; inhibition, % at 4.8 µM; 360,000 compounds, 1.2% hits; AID 588335, 2011; in the data active means inhibition above about 30%;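 further: 0% = DMSO wells and 100% = wells lacking the enzyme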
Vc quorum ag-1: inducers of Vibrio cholerae quorum light production without autoinducers, primary screen, BH1578 luxS cqsA deficient, single point; activation, % at 18.7 µM; 350,000 compounds, 0.16% hits; AID 588436, 2011; V. cholerae BH1578 lux reporter, luminescence, 6 h; in the data active means activation mostly above about 9.7%, no sharp cut-off
BioA inh: M. tuberculosis BioA enzyme inhibitors, primary screen, biochemical, plate reader, single point, HTS. 7,8-diaminopelargonic acid synthase BioA (Mycobacterium tuberculosis). purified M. tuberculosis BioA enzyme. inhibition, % at 9.99 µM. 360,000 compounds, 0.096% hits. AID 602481, 2012; in the data active means inhibition above about 40%
Vc quorum ag-2: V. cholerae lux activation without autoinducers – BH1578 luxS cqsA deficient, cherry-pick, plate reader, dose response | activation, % at 50 µM | AID 602243, 2012 | 620 tested, under 10 active | shares compounds with Vc quorum ag-1 | V. cholerae BH1578 lux reporter, luminescence, 6 h; call rule not given here
HeLa 24h tox: HeLa cell cytotoxicity, dose response, cytotoxicity control, 24 h, dry powder; shares compounds with Vc quorum ag-1; HeLa viability, CellTiter-Glo ATP luminescence; activity change, negative = cytotoxicity, % at 35 µM; 25 tested, under 10 active; AID 624140, 2012;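 active means signal drop with fitted half-maximal concentration at or below twice the highest valid dose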
* marks the source's active call; other numbers are inactive results; i = inactive; · = no result shown; + = active, no number.

SMILES	Mtb FBA inh	GDH-TPI counter	Vc quorum ag-1	BioA inh	others
COc1ccc(NC(=O)NCCc2cccc(Cl)c2)cc1OC	-1	-1	0	·
CN1CCc2c(sc3c2C(=O)NC(c2ccccc2)N3)C1 (centres undefined)	25	9	-1	-6
COc1ccc(N2C(=O)/C(=C/c3ccc([N+](=O)[O-])cc3)N=C2C)cc1	-6	9	0	·
O=S(=O)(Nc1cccc(S(=O)(=O)N2CCCCC2)c1)c1ccccc1F	1	11	26*	-2	Vc quorum ag-2=0
CCCCCCCCOC(=O)C(NC(=O)CCC(=O)Nc1ccc(S(N)(=O)=O)cc1)C(O)c1ccccc1 (centres undefined)	4	1	17*	-2	Vc quorum ag-2=0
CCOc1ccc(CNC(=O)Cn2c(=O)c3cccn3c3ccccc32)cc1	-3	-4	25*	0	Vc quorum ag-2=0
COc1cc(OC)c(OC)cc1CNC(C)C(O)c1ccccc1 (centres undefined)	6	-1	18	-2	Vc quorum ag-2=0
COc1ccccc1NC(=O)Cc1ccc(-c2ccccc2)cc1	1	4	+	-1	Vc quorum ag-2=i
COc1ccc(C2=Nn3c(nnc3-c3ccccc3OC)SC2)cc1OC	2	17	0	9
C[C@@H]1CCCCO[C@H](CN(C)C(=O)CCCN(C)C)[C@H](C)CN([C@@H](C)CO)C(=O)c2cc(NC(=O)NC3CCCCC3)ccc2O1	·	·	·	0
COc1ccc(-c2ccc3oc(-c4ccc(OC)cc4)c(-c4ccc(OC)cc4)c3c2)cc1	-2	10	6	-1
CCOc1ccccc1N/C=C(\C#N)c1nc2ccccc2n1C	5	-4	1	·
CC(=O)Cn1c2ccccc2n2nc(CCC(=O)O)c(=O)nc12	26	4	0	-4
O=C(C[C@H]1C[C@@H]2c3cc(NC(=O)Nc4ccc(F)cc4)ccc3O[C@@H]2[C@H](CO)O1)NCC1CC1	·	·	·	0
Nc1nc(SCc2nc3sc4c(c3c(=O)[nH]2)CCCC4)n[nH]1	1	1	31*	0	Vc quorum ag-2=1
O=C(Nc1nnc(-c2ccc3c(c2)OCCO3)o1)C1CCCCC1	-1	16	·	·	HeLa 24h tox=-13
CC(=O)Nc1sc(N/N=C\c2cccc(Cl)c2)nc1-c1cccs1	7	6	i	·
Cc1cccc2c(N=NC(=O)C(C)n3cnc4ccccc4c3=O)c(O)[nH]c12 (centres undefined)	-3	35*	0	·
COc1ccc(-c2nnn(CC(=O)c3ccc4c(c3)OCCO4)n2)cc1OC	-4	12	5.6*	0	Vc quorum ag-2=0
Cc1ccc(S(=O)(=O)Nc2ccc3c(c2)CC(=O)N([C@H](C)CO)C[C@@H](C)[C@H](CN(C)S(=O)(=O)c2ccc(F)cc2)O3)cc1	·	·	·	4
COCCNC(=O)CN1CCN(C(c2ccccc2)c2ccccc2)CC1	-2	-1	12	1	Vc quorum ag-2=0
O=C(COc1ccc2c(-c3ccccc3)cc(=O)oc2c1)NCCCn1ccnc1	4	17	0	10
COc1ccccc1NC(=O)COC(=O)c1cc2c(s1)CCC2	0	4	·	·	Vc quorum ag-2=i;HeLa 24h tox=4
CC(=O)c1cccc(NC(=O)/C(=C/c2ccco2)NC(=O)c2ccco2)c1	-2	20	1	-1
COc1ccccc1CCN1CCCC(CN(C)C(=O)c2ccco2)C1 (centres undefined)	1	2	14	0	Vc quorum ag-2=0
SMILES	Mtb FBA inh	GDH-TPI counter	Vc quorum ag-1	BioA inh	others
C[C@@H]1CN([C@H](C)CO)C(=O)c2cc(NC(=O)Nc3ccccc3)ccc2O[C@H]1CN(C)Cc1ccc(-c2ccccc2)cc1	·	·	·	-3
O=C(C[C@H]1C=C[C@H](NC(=O)c2ccncc2)[C@@H](CO)O1)NCC1CCCCC1	·	·	·	-3
CN(Cc1nc2ccccc2n1C)C(=O)c1ccco1	-1	5	12	-1	Vc quorum ag-2=0
C[C@H](CO)N1C[C@H](C)[C@@H](CN(C)C(=O)Nc2ccccc2F)Oc2cc(-c3ccccc3)ccc2S1(=O)=O	·	·	·	0
COc1ccc(NC(=O)c2sc3nc(C)nc(N4CCOCC4)c3c2C)c(OC)c1	2	15	0	-2
Cc1ccc(N(C(C)C(=O)N2CCCCC2)S(C)(=O)=O)cc1C (centres undefined)	4	9	25*	0	Vc quorum ag-2=0
COc1cccc(S(=O)(=O)N[C@@H]2CC[C@H](CC(=O)NCc3ccccc3)O[C@@H]2CO)c1	·	·	·	-2
CCCc1cn(CC[C@@H]2CC[C@@H](NS(=O)(=O)c3ccc(-c4ccccc4)cc3)[C@H](CO)O2)nn1	·	·	·	-1
CCOC(=O)C1CCCN(C(=O)c2cc3c(OC)c(OC)c(OC)cc3[nH]2)C1 (centres undefined)	7	4	17*	0	Vc quorum ag-2=0
COCCCn1c(=S)[nH]c2ccc(N3CCOCC3)cc2c1=O	9	-1	12	1	Vc quorum ag-2=0
COc1ccc(Cl)cc1NC(=O)COC(=O)c1cc(C)oc1C	-4	5	+	0	Vc quorum ag-2=589
CCC(C)NC(=O)Cc1ccc(-c2ccccc2)cc1 (centres undefined)	4	6	+	-5	Vc quorum ag-2=i;HeLa 24h tox=-6
C[C@H](NC(=O)C[C@H]1C[C@H]2c3cc(NS(C)(=O)=O)ccc3O[C@H]2[C@@H](CO)O1)c1ccccc1	·	·	·	1
C[C@H]1CN([C@@H](C)CO)C(=O)Cc2cc(NC(=O)Nc3ccccc3)ccc2O[C@H]1CN(C)Cc1ccc(C(=O)O)cc1	·	·	·	-1
CC(C)OC(=O)/C(=C\c1ccc2c(c1)c1ccccc1n2C)NC(=O)c1ccccc1	2	21	i	-1
CCOc1ccc(/C(O)=C2/C(=O)C(=O)N(CCOCCO)C2c2ccccn2)cc1 (centres undefined)	1	20	14	0	Vc quorum ag-2=0
CCC(=O)Nc1ccc2c(c1)OC[C@@H](C)N(C(=O)CN(C)C)C[C@H](C)[C@H](OC)CN(C)C2=O	·	·	·	0
O=C(CCc1ccccc1)Nc1ccccc1C(=O)NCc1ccco1	2	0	0	2
CCOc1ccc(CNc2nnnn2C)cc1	4	-14	+	0	Vc quorum ag-2=i
CC(=O)Nc1ccc(Nc2nc(C)nc3c2oc2ccccc23)cc1	-1	22	17*	-1	Vc quorum ag-2=12
CCC(=O)NC(C)c1cc(Cl)c2ccccc2c1O (centres undefined)	9	-4	1	0
CC(C)OC(=O)CSc1nnc(SCc2cccc3ccccc23)s1	3	0	29*	-3	Vc quorum ag-2=0

High-throughput results deposited in PubChem by several laboratories.
